Test results from PubChem BioAssay (NCI).
The panel holds about 83,000 compounds, 20% with a hit somewhere; the sample as a whole holds those more often.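 Growth was measured after 48 h exposure to one concentration of compound in 96-well plates. Values under 10 count as active.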 Calls of active or inactive are those of the source.

Each compound was assayed on EKVX NSCLC (assay: NCI-60 one-dose screen, 48 h (100 = growth as untreated, 0 = no growth, -100 = all killed)). Conditions: 10 µM unless noted.
In the case of O=C1NN(C(=O)c2ccc(O)cc2)C(c2ccccc2)=N/C1=C\c1cn(-c2ccccc2)nc1-c1ccccc1, the growth is reported as 102% (inactive). C[C@@H]1C(=O)N(C[C@H](Cc2ccccc2)N(Cc2ccccc2)Cc2ccccc2)[C@]1(Cc1ccccc1)C(=O)OC(C)(C)C was tested, and the growth was 53.2% (inactive). COc1cc(/C=C/C(=O)c2cccc(-n3cc(-c4ccc(Cl)cc4)[nH]c3=O)c2)cc(OC)c1OC was tested, and the growth was 64.7% (inactive). In the case of COc1cc(-c2ccc(N=Nc3c(O)c(C(=O)Nc4ccccc4OC)cc4ccccc34)c(OC)c2)ccc1N=Nc1c(O)c(C(=O)Nc2ccccc2OC)cc2ccccc12, the growth is reported as 96.4% (inactive). CC/C=C/[C@@H]1C=C[C@@H]2CCC[C@H]2[C@@H]1CC[C@H](O)[C@H](C)N was tested, and the growth was 82.3% (inactive). In the case of O=C1Nc2ccccc2SC1C1SC(=S)N(Cc2ccccc2)C1=O (stereo not drawn), the growth is reported as 105% (inactive). With O=C1c2ccccc2C2(c3ccc(O)cc3)c3ccccc3Oc3cccc1c32 (stereo not drawn) the growth was 45.7% (inactive). With COc1ccc(-c2cc(-c3cc(OC)ccc3OC)[nH]c(=O)c2C#N)cc1 the growth was 96.5% (inactive). In the case of N[C@@H]1CCC[C@H]1NCCCCN1C(=O)c2cccc3cccc(c23)C1=O, the growth is reported as 85.6% (inactive). O=C1NCC(=O)N(Cc2ccco2)[C@H]1Cc1ccccc1 was tested, and the growth was 89.2% (inactive). With CCNCCNc1cc(-c2ccc(C(F)(F)F)cc2)c(C#N)c2nc3cc(Cl)c(Cl)cc3n12 the growth was -94.2% (active). In the case of Cc1cc(C(c2ccccc2)c2ccccc2)ccc1NS(=O)(=O)c1ccccc1, the growth is reported as 83.5% (inactive). In the case of O=C(O)CC1Sc2ccccc2NC1=O (stereo not drawn), the growth is reported as 113% (inactive). With O=C1CSC(c2ccccc2O)N1c1nnc(Cn2cnnc2)o1 (stereo not drawn) the growth was 81.8% (inactive). CN(C)c1ccc(/C=C/c2c(F)cccc2F)cc1 was tested, and the growth was 76.2% (inactive). COC(=O)CCCNC(=O)C(=O)c1c(O)c(O)c(C(C)C)c2cc(C)c(-c3c(C)cc4c(C(C)C)c(O)c(O)c(C(=O)C(=O)NCCCC(=O)OC)c4c3O)c(O)c12 was tested, and the growth was 2.47% (active). For COc1cc(NC(=O)c2cc(O)c(CC=C(C)C)c(O)c2)cc2c1O[C@]1(C)CC[C@@H](O)C(C)(C)[C@H]1C2, the growth was 41% (inactive). N#Cc1c(-c2ccc(C(F)(F)F)cc2)cc(N2CC(O)C2)n2c1nc1ccccc12 was tested, and the growth was 63.6% (inactive).
